Laboratory results as given in PubChem BioAssay (NCATS).
Inconclusive results are not listed. Activity calls are given as the source filed them. Calls follow the shape of the dose curve; as a rule, active = well fitted cell-killing curve with a large enough effect; inconclusive = small, poorly fitted or top-dose-only effect; inactive = flat fitted curve, though single readings scatter.

Experiments:
[1] = Cell Viability - LYMP2-017 (AID 972); also: series mostly up to about 92 µM; nearly all actives have a fitted effect of over 55% in size
In short: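 Cytotoxicity is scored as a concentration-dependent drop in cellular ATP in a human lymphoblastoid line after 24 hr treatment at 37 C. Values are AC50s from Hill-equation modelling.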

[2] = Cell Viability - LYMP2-019 (AID 973); also: nearly all actives have a fitted effect of over 55% in size
In short: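 Cytotoxicity is scored as a concentration-dependent drop in cellular ATP after cells (2500/well) receive compound for 24 hr at 37 C. Tetraoctylammonium bromide serves as positive control.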

[3] = Cell Viability - LYMP2-021 (AID 974);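 also: compound exposure lasts 24 hours at 37 °C; nearly all actives have a fitted effect of over 55% in size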
In short: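 Loss of cellular ATP, measured with a luciferase-based CellTiter-Glo readout, serves as the toxicity signal in human lymphoblastoid cells treated for 24 hours at 37 C. Potency is reported as AC50 from a standard Hill model.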

[4] = Cell Viability - LYMP2-023 (AID 975);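 also: cellular ATP measured by luciferase luminescence as viability proxy; series mostly up to about 92 µM; nearly all actives have a fitted effect of over 55% in size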
In short: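 Steps: seed 2500 human lymphoblastoid cells per well, incubate 5 hr at 37 C, add compound for 24 hr at 37 C, add CellTiter-Glo, hold 30 min at room temperature, read luminescence. AC50 derived by Hill modelling.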

[5] = Cell Viability - LYMP2-025 (AID 976); also: series mostly up to about 92 µM
In short: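 Acute cytotoxicity is scored as a concentration-dependent fall in intracellular ATP, measured by luciferase luminescence, in human lymphoblastoid LYMP2-025 cells exposed to compound for 24 hours at 37 C. AC50 values come from standard Hill fits.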

[6] = Cell Viability - LYMP2-002 (AID 977);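 also: series mostly up to about 92 µM; compound exposure lasted 24 h at 37 °C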
In short: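 Human lymphoblastoid cells (2500/well) in complete medium were preincubated 5 hr at 37 C, then exposed to compounds for 24 hr at 37 C. Intracellular ATP was read by CellTiter-Glo luminescence; AC50 came from Hill-equation concentration-response fits.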

[7] = Cell Viability - LYMP2-006 (AID 978); also: series mostly up to about 92 µM; nearly all actives have a fitted effect of over 60% in size
In short: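 In this cytotoxicity screen, the human lymphoblastoid line grew in complete medium with test compounds for 24 hr at 37 C. Cellular ATP served as the viability signal.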

[8] = Cell Viability - LYMP2-007 (AID 979);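 also: cells exposed to compound for 24 h before reading; nearly all actives have a fitted effect of over 60% in size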
In short: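 Cells are seeded at 2500 per well and rested 5 hr. Compounds are then added over a concentration series for 24 hr at 37 C. CellTiter-Glo is added for 30 min at room temperature before luminescence reading.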

[9] = Cell Viability - LYMP2-008 (AID 980); also: nearly all actives have a fitted effect of over 60% in size
In short: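 Cells seeded at 2500/well and rested 5 hr at 37 C; compounds added over a concentration range and incubated 24 hr at 37 C; CellTiter-Glo added, 30 min at room temperature; luminescence read and AC50 fitted with Hill model.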

[10] = Cell Viability - LYMP2-010 (AID 981); also: nearly all actives have a fitted effect of over 55% in size
In short: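 Steps: seed 2500 LYMP2-010 cells per well; incubate 5 hr at 37 C; add compound; incubate 24 hr at 37 C; add CellTiter-Glo, wait 30 min at room temperature; read luminescence. Concentration-response fitted to Hill equation for AC50.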

[11] = Cell Viability - LYMP2-012 (AID 982)
[12] = Cell Viability - LYMP2-014 (AID 983); also: series mostly up to about 92 µM; nearly all actives have a fitted effect of over 50% in size
In short: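 Cells are plated at 2500/well and left 5 hr at 37 C. Compounds are added across a concentration range and incubated 24 hr at 37 C in complete medium. CellTiter-Glo is added, and luminescence is read after 30 min at room temperature.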

[13] = Cell Viability - LYMP2-016 (AID 984); also: nearly all actives have a fitted effect of over 55% in size
In short: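 Concentration-dependent ATP depletion measured in LYMP2-016 lymphoblastoid cells, 24 h, 37 C; luciferase-based luminescent detection; Hill-equation AC50.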

[14] = Cell Viability - LYMP2-018 (AID 985);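 also: compound exposure lasted 24 hr at 37 °C; nearly all actives have a fitted effect of over 50% in size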
In short: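 Seed 2500 lymphoblastoid cells per well, incubate 5 hr at 37 C, add compound and incubate 24 hr at 37 C, add CellTiter-Glo, wait 30 min at room temperature, then read luminescence.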

[15] = Cell Viability - LYMP2-020 (AID 986)
In short: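 Seed 2500 cells per well and incubate 5 hr at 37 C. Add compounds at a concentration series and incubate 24 hr at 37 C. Add CellTiter-Glo, wait 30 min at RT, read luminescence, and fit a Hill curve for AC50.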

[16] = Cell Viability - LYMP2-022 (AID 987); also: nearly all actives have a fitted effect of over 55% in size
In short: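 Cells were seeded at 2500 per well, rested 5 hr at 37 C, and treated with titrated compounds for 24 hr at 37 C. Cellular ATP was then quantified by luciferase luminescence, and AC50 values were derived from Hill-modelled concentration-response curves.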

[17] = Cell Viability - LYMP2-024 (AID 988); also: nearly all actives have a fitted effect of over 60% in size
In short: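 qHTS cytotoxicity, human lymphoblastoid line, complete medium; 24 h cpd treatment, 37 C; CellTiter-Glo ATP luminescence readout; tetraoctylammonium bromide positive control; AC50 via Hill fit.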

[18] = Cell Viability - LYMP2-026 (AID 989); also: nearly all actives have a fitted effect of over 50% in size
In short: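 Cells are seeded at 2500 per well and held 5 hr at 37 C. Compounds are added in concentration series for 24 hr, then CellTiter-Glo reagent is applied and luminescence read.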

[19] = Cell Viability - LYMP1-002 - Assay at 24 hr (AID 993)
In short: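 Acute toxicity is measured as concentration-dependent loss of cellular ATP in a human lymphoblastoid line (Coriell LYMP1-002) after 24 h treatment in complete medium. ATP is quantified by luciferase luminescence and AC50 derived by Hill modelling.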

Measured: outcome

NC(=O)c1ccccc1
inactive: [1] | [2] | [3] | [4] | [5] | [6] | [7] | [8] | [9] | [10] | [11] | [12] | [13] | [14] | [15] | [16] | [17] | [18] | [19]

CC(=O)C(C)=O
inactive: [1] | [2] | [3] | [4] | [5] | [6] | [7] | [8] | [9] | [10] | [11] | [12] | [13] | [14] | [15] | [16] | [17] | [18] | [19]
